Test [1] is described as follows: optical density shifts of acrAB sulA E. coli – strain DRC41, OD650, 48 h, E. coli filamentation inducer project, primary screen (AID 1152).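 Note: E. coli MC1000 strain DRC41 lacking acrAB efflux pump and sulA.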 To be noted: higher = more signal, called active from +8 up or from −8 down.
The nature of test [2]: probe aLefty1 binding on compound microarray – biochemical, small-molecule microarray, 635/667 nm fluorescence, primary screen (AID 1153).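 Note: score merges spot fluorescence with signal-to-noise ratio from the scanned slide images.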 To be noted: higher = more signal.
The nature of test [3]: plasmodial surface anion channel blockers, osmotic lysis – cell-based, P. falciparum Indochina, OD700, 1 h, primary screen (AID 1154). Conditions: P. falciparum Indochina infected RBC osmotic lysis, higher = more signal, called active from +8 up or from −8 down.
Test [4] can be described thus: plasmodial surface anion channel blockers, osmotic lysis – cell-based, P. falciparum Indochina, OD700, 2 h, primary screen (AID 1155).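 Note: lysis reports solute entry through the parasite surface anion channel PSAC.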 Conditions: P. falciparum Indochina infected erythrocytes, higher = more signal, called active from +8 up or from −8 down.
A short description of test [5]: changes in parasitized red cell lysis, either direction – P. falciparum Indochina, OD700, 3 h, PSAC antagonist project, primary screen (AID 1156). To be noted: P. falciparum-infected erythrocytes, osmotic lysis, higher = more signal, called active from +8 up or from −8 down.
The nature of test [6]: plasmodial surface anion channel blockers, osmotic lysis – cell-based, P. falciparum Indochina, OD700, 18 h, primary screen (AID 1157). Conditions: P. falciparum Indochina infected erythrocytes, osmotic lysis OD700, 18 h; higher = more signal, called active from +8 up or from −8 down.
The nature of test [7]: S6 kinase pathway phospho-S6 level changes – cell-based, A549, cytoblot, luminescence, serum-stimulated, primary screen (AID 1158).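 Note: serum-stimulated A549 lung adenocarcinoma cells; signal is phosphorylated S6 detected by cytoblot immunostaining with HRP secondary.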 To be noted: 5 h, higher = more signal.
Test [8] deals with NADPH oxidase 2 (Homo sapiens) (UniProt P04839). The test can be described thus: compounds shifting NOX2 Amplex Red fluorescence – cell-based, HEK293-NOX2, PMA-stimulated, NOX inhibitor project, primary screen (AID 1159). Note: test concentration not given here. Conditions: 45 min, higher = more signal, called active from +8 up or from −8 down.
Chain of NADPH oxidase 2 (Homo sapiens) (P04839 whole entry, looked up): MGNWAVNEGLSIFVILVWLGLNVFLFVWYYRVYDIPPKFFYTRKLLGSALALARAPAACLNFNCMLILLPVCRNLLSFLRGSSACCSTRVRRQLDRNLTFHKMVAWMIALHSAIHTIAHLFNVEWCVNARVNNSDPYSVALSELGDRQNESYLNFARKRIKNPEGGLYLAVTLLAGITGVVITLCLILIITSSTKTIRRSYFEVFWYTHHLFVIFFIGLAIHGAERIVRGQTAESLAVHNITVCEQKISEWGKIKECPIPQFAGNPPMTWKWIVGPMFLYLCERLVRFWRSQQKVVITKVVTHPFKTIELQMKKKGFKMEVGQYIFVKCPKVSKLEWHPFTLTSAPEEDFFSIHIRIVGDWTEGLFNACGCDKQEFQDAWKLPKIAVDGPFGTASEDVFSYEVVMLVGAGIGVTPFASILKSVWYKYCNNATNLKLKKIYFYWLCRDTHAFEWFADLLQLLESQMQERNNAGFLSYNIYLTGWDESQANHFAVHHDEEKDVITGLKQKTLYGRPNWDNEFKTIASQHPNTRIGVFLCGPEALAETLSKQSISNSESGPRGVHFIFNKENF
For test [9], the target named is NADPH oxidase 4 (Homo sapiens) (UniProt Q9NPH5). The test can be described thus: compounds shifting NOX4 Amplex Red fluorescence – cell-based, HEK293-NOX4, tetracycline-induced, NOX inhibitor project, primary screen (AID 1160). Conditions: HEK293-NOX4, Amplex Red H2O2 fluorescence, 45 min; higher = more signal, called active from +8 up or from −8 down.
Chain of NADPH oxidase 4 (Homo sapiens) (Q9NPH5 whole entry, looked up): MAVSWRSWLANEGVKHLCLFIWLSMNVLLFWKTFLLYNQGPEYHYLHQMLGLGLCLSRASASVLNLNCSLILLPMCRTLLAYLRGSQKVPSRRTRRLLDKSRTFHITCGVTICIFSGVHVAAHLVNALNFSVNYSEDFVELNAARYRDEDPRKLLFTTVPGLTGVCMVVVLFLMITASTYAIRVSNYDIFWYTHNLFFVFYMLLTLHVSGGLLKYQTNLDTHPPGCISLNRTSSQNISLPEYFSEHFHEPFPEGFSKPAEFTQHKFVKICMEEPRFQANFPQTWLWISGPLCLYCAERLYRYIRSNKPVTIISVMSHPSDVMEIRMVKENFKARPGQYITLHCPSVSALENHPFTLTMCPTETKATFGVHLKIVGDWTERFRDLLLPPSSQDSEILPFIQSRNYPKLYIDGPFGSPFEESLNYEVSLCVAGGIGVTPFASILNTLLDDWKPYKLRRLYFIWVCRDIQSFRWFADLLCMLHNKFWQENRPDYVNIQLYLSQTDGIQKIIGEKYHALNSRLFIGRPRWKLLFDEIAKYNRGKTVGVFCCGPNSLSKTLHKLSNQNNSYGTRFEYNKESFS
Test [10] has as its target NADPH oxidase 5 (Homo sapiens) (UniProt Q96PH1). The test is described as follows: compounds shifting NOX5 Amplex Red fluorescence – cell-based, HEK293-NOX5, NOX inhibitor project, primary screen (AID 1161). Conditions: HEK293-NOX5, ionomycin, 45 min, higher = more signal.

The structures appear in SMILES notation. Active and inactive are the calls of the source.

Chain of NADPH oxidase 5 (Homo sapiens) (Q96PH1 whole entry, looked up): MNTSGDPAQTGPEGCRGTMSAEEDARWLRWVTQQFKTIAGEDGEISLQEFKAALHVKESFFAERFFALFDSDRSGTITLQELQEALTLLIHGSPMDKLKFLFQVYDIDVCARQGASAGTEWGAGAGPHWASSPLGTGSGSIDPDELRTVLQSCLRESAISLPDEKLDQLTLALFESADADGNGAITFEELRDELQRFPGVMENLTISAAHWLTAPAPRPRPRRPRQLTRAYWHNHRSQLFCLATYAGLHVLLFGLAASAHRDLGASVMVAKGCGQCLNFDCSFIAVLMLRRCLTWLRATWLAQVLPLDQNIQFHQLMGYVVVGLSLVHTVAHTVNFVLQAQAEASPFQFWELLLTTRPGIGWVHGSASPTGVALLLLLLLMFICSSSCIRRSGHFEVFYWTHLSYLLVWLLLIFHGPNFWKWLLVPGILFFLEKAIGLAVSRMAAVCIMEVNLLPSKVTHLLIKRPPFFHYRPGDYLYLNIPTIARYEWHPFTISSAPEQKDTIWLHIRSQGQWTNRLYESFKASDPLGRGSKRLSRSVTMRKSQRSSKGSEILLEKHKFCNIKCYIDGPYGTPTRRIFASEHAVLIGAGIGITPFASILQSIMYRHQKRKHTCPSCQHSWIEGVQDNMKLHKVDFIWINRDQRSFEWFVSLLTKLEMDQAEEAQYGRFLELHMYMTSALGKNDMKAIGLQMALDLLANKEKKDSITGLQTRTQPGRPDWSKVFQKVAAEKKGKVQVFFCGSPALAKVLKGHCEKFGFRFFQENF

For the molecule `CCCCCCC#C[Si](O[C@H](c1ccccc1)c1cn([C@H](C)c2ccccc2)nn1)(C(C)C)C(C)C`, the z-score was 2.21 (inactive) in test [1]; 1.18 (inactive) in [3]; -0.0458 (inactive) in test [4]; -0.0391 (inactive) in test [5]; -0.0352 (inactive) in test [6]; 0.138 in test [7]. Further, the results for the z-score in [8], in [9] and in [10] were 0.054 (inactive), -0.749 (inactive) and 0.268, respectively. In test [2], this molecule had a composite z-score of -0.234.
Regarding `O=C1C2C=CC(C(O)C3CC=CCC3)N(n3cnnc3)C2C(=O)N1Cc1ccccc1` (stereo not given), the z-score in test [1] was -1.37 (inactive); in test [3], 1.36 (inactive); in [4], 0.585 (inactive); in test [5], 0.576 (inactive); in test [6] it was 0.388 (inactive); in test [7], -0.792. Further, the z-score in test [8] was -0.621 (inactive); in test [9], -1.61 (inactive); in test [10] it was -1.34. The composite z-score in [2] was 0.0455.
In the case of `COC(=O)c1c(CC[C@@H](CO)NC(=O)Nc2ncn[nH]2)oc(C(=O)Cc2ccccc2)c1C(=O)OC`, the z-score in test [1] is -0.862 (inactive); in [3] it was 0.658 (inactive); in [4] it was 0.22 (inactive); in test [5], -0.641 (inactive); in test [6] it was 0.0651 (inactive); in [7], 0.0642. The figures for the z-score in test [8], in test [9] and in test [10] were -1.16 (inactive), -0.331 (inactive) and -0.53, respectively. This molecule also yielded a composite z-score in test [2] of 0.0751.
For `COCCOC(=O)N1C(=O)[C@@]2(c3ccccc31)[C@H](C(=O)N1CCCCCCC1)[C@H]1C(=O)O[C@H](c3ccccc3)[C@H](c3ccccc3)N1[C@@H]2c1ccccc1OCCO`, the z-score was -0.946 (inactive) in test [1]; 1.49 (inactive) in test [3]; 0.529 (inactive) in [4]; 0.537 (inactive) in test [5]; 0.49 (inactive) in test [6]; -0.408 in test [7]. Also, the z-score in [8] is 0.966 (inactive); in test [9] it was 0.739 (inactive); in test [10] it was 1.24. In test [2], this molecule showed a composite z-score of 2.79.
With `CC(C)(C)OC(=O)CC[C@@]1(C(=O)N2CCOCC2)N=C(c2ccc(OCCCO)cc2)O[C@@H]1c1ccccc1N=[N+]=[N-]`, the z-score in test [1] was 1.96 (inactive); in test [3], 30.9 (active); in [4] it was 28.1 (active); in test [5], 1.09 (inactive); in test [6] it was 7.36 (inactive); in test [7] it was -0.242. Moreover, the z-score in test [8] was -3.49 (inactive); in test [9], 0.71 (inactive); in test [10] it was -2.04. The molecule also came in with a composite z-score in [2] of 0.394.
Turning to `[N-]=[N+]=NCc1ccccc1[C@H]1OC(c2ccc(OCCCO)cc2)=N[C@@]1(Cc1ccccc1)C(=O)O`, the z-score in [1] was -1.02 (inactive); in test [3], 17.6 (active); in [4], 1.59 (inactive); in test [5], -0.907 (inactive); in test [6], 0.246 (inactive); in [7] it was -0.239. Besides, the z-score is 0.861 (inactive) in test [8], 1.27 (inactive) in test [9] and 1.65 in [10]. This molecule also registered a composite z-score in test [2] of -0.166.
On to `COc1ccc(CCNC(=O)[C@@]2(C)c3ccccc3C(=O)N(Cc3ccccc3)[C@H]2c2ccc(CO)cc2)cc1`, for which the z-score was 1.09 (inactive) in test [1]; 6.03 (inactive) in test [3]; 0.219 (inactive) in [4]; 0.474 (inactive) in test [5]; -0.73 (inactive) in test [6]; 2.24 in test [7]. Moreover, the figures for the z-score in [8], in test [9] and in test [10] were -3.58 (inactive), -3.9 (inactive) and -4.78, respectively. This molecule had a composite z-score in test [2] of 0.187.
In the case of `CO[C@H]1O[C@H](CO)[C@@H](OC(=O)Nc2cccc(F)c2)[C@H](OC(=O)Nc2ccccc2-c2ccccc2)[C@@H]1OC(=O)Nc1ccccc1-c1ccccc1`, the z-score was 0.538 (inactive) in test [1]; 3.1 (inactive) in test [3]; 2.23 (inactive) in [4]; 0.346 (inactive) in test [5]; 1.68 (inactive) in test [6]; 0.0437 in test [7]. For the same molecule, the z-score in test [8] was -2.45 (inactive); in test [9], -0.551 (inactive); in test [10], -0.608. In [2], this molecule yielded a composite z-score of 0.257.
Turning to `CCCC[C@H]1OB(O)C[C@H]2C1=C(C)Cn1c(=O)n(-c3ccccc3)c(=O)n12`, the z-score in test [1] is -2.02 (inactive); in [3] it was 0.0016 (inactive); in test [4] it was 0.408 (inactive); in [5], 0.393 (inactive); in test [6], 0.181 (inactive); in test [7], 0.441. Also, the results for the z-score in test [8], in [9] and in test [10] were -0.59 (inactive), -0.181 (inactive) and -0.278, respectively. The composite z-score in [2] was -0.677.
As for `C=CCN1C(=O)[C@@]2(O[C@@H](CCO)[C@H]([Si](C)(C)c3ccc(OC)cc3)[C@H]2C)c2cc(N3C(=O)COc4ccccc43)ccc21`, the z-score is -0.37 (inactive) in test [1]; 24.5 (active) in test [3]; 11.4 (active) in test [4]; -0.122 (inactive) in test [5]; 2.68 (inactive) in [6]; 0.175 in [7]. In addition, the z-score was -0.548 (inactive) in test [8], -0.111 (inactive) in [9] and 0.0948 in test [10]. Moreover, the composite z-score in test [2] was determined as 0.0012.
For the molecule `C=C(CCCC)/C(=C/C[C@H](OC(C)=O)c1ccc(CO)o1)c1cc(C(=O)OC)ccc1OC`, the z-score in test [1] was 0.302 (inactive); in test [3], 1.99 (inactive); in test [4], -0.526 (inactive); in [5], 1.62 (inactive); in test [6], -2.02 (inactive); in test [7], 1.61. For the same molecule, the figures for the z-score in [8], in test [9] and in test [10] were -0.764 (inactive), -0.262 (inactive) and -1.54, respectively. For the same molecule, in test [2], the composite z-score is -0.0501.

The values above are taken from PubChem BioAssay.
